Read-outs that look alike come from different tables or passages of the source.
Experiments:
Conditions in all cases: n = 1
[1] = system: T1, NDR1
T1 construct: gene STK38

[2] = system: NDR2
[3] = system: NEK10
[4] = system: NEK11
[5] = system: NEK1
[6] = system: NEK2
[7] = system: NEK3
[8] = system: NEK4
[9] = system: NEK5
[10] = system: NEK6
[11] = concentration: 1 μM, replicates: in singlicate
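Further: KINOMEscan kinase panel screen.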

Compound	%Inh [1, 11] [%]	%Inh [2, 11] [%]	%Inh [3, 11] [%]	%Inh [4, 11] [%]	%Inh [5, 11] [%]	%Inh [6, 11] [%]	%Inh [7, 11] [%]	%Inh [8, 11] [%]	%Inh [9, 11] [%]	%Inh [10, 11] [%]	%Inh ([1]; 1 µM) [%]	%Inh ([2]; 1 µM) [%]	%Inh ([3]; 1 µM) [%]	%Inh ([4]; 1 µM) [%]	%Inh ([5]; 1 µM) [%]	%Inh ([6]; 1 µM) [%]	%Inh ([7]; 1 µM) [%]	%Inh ([8]; 1 µM) [%]	%Inh ([9]; 1 µM) [%]	%Inh ([10]; 1 µM) [%]
Cl.NC(=O)c1cccc(Nc2nccc(Nc3ccc(Oc4cccc(Cl)c4)c(Cl)c3)n2)c1 [GW659008]	0	0	0	0	0	0	0	1	32	0										
COc1cc2nccc(Nc3ccc(NC(=O)c4ccc(C)cc4)c(O)c3)c2cc1OC.Cl [GW440132]	0	0	0	0	2	0	0	0	14	0										
Cc1c(Cn2ccn3c(=O)cc(N4CCOCC4)nc23)cccc1C(F)(F)F [GSK2289044]	31	0	0	0	0	8	0	0	2	0										
COc1ccccc1-c1ccc2c(NC(=O)C3CC3)n[nH]c2n1 [SB-711239]	8	0	11	33	0	22	0	6	0	4										
CCn1c(-c2ccccn2)nc2cnccc21 [SB-736398]	6	0	26	39	100	0	12	10	0	0										
CC(C)(C)c1ccc(C(=O)Nc2cn3cc(-c4cccnc4)ccc3n2)cc1	49	0	2	0	13	8	54	0	31	13										
Cc1ccc(NC(=O)Nc2cc(C(C)(C)C)nn2-c2ccccc2)cc1 [GSK1014915]	0	0	19	0	0	12	8	10	0	0										
Cc1c(O)cccc1Nc1ccnc2ccc(C(F)(F)F)cc12.Cl [GW466413]	0	0	16	0	0	0	0	0	0	0										
Cc1cccc(-c2nc(Nc3cccc(C(N)=O)c3)c3ccccc3n2)n1 [GW876019]	9	0	12	0	6	0	28	0	12	0										
O=C(Nc1ccccc1)Nc1cccc(Oc2ccc3nccn3n2)c1	4	0	0	0	0	0	8	0	0	0										
O=S(=O)(c1ccc(-c2ccnc3[nH]ccc23)cc1)N1CCCC1 [GSK846226]	33	38	15	0	12	16	16	0	31	0										
Fc1cc(Cl)ccc1Nc1ccnc2cc(-c3ccc(CN4CCCCC4)o3)ccc12 [GW560116]	9	18	5	4	0	0	0	0	4	0										
O=C(Nc1n[nH]c2cc(-c3cccc(F)c3F)ccc12)C1CC1 [SB-733894]	5	0	0	0	0	5	39	3	0	0										
Cl.Oc1ccc(-c2nc(-c3ccccc3)[nH]c2-c2ccncc2)cc1 [SB-428218]	12	5	9	24	0	3	15	29	6	0										
O=C(Nc1ccc2c(c1)OCO2)NC1CCN(c2ccnc(Nc3ccc(F)cc3)n2)C1 (centres unmarked) [GSK1379724]	0	0	11	0	0	0	17	20	25	0										
COc1cccc(-c2cc(-c3c[nH]nc3-c3ccccn3)ccn2)c1 [GW680338]	16	19	4	0	0	0	5	13	14	0										
Cc1ccc(NC(=O)Nc2cccc(C(F)(F)F)c2)cc1 [GSK955403]											15	17	24	0	7	3	5	0	0	0
Fc1cc(Cl)ccc1Nc1ccnc2cc(I)ccc12 [GW551191]	18	0	25	0	0	4	0	11	0	0										

Compound	%Inh [1, 11] [%]	%Inh [2, 11] [%]	%Inh [3, 11] [%]	%Inh [4, 11] [%]	%Inh [5, 11] [%]	%Inh [6, 11] [%]	%Inh [7, 11] [%]	%Inh [8, 11] [%]	%Inh [9, 11] [%]	%Inh [10, 11] [%]	%Inh ([1]; 1 µM) [%]	%Inh ([2]; 1 µM) [%]	%Inh ([3]; 1 µM) [%]	%Inh ([4]; 1 µM) [%]	%Inh ([5]; 1 µM) [%]	%Inh ([6]; 1 µM) [%]	%Inh ([7]; 1 µM) [%]	%Inh ([8]; 1 µM) [%]	%Inh ([9]; 1 µM) [%]	%Inh ([10]; 1 µM) [%]
CS(=O)(=O)c1ccc(-c2nc3n(c2-c2ccncc2)CCC3)cc1 [SKF-105942]	19	0	17	0	0	15	58	22	1	0										
CN(C)CCN(C)C(=O)c1cc(-c2ccncc2)c(-c2ccc(Cl)c(O)c2)o1.Cl.Cl [SB-710397]	1	36	33	29	0	0	26	20	8	0										
Cn1ccc2ncnc(Oc3ccc(NC(=O)Nc4ccccc4)cc3)c21	9	0	18	0	0	3	12	0	0	0										
Fc1cccc(COc2nnc(-c3ccc4c(c3)CCO4)o2)c1	0	4	0	0	10	0	12	0	0	0										
O=C(Nc1n[nH]c2nc(-c3nccs3)c(Br)cc12)C1CCCC1 [SB-742609]	0	0	15	0	0	0	14	38	0	0										
Cc1cc(-c2ccc3c(c2)CC[C@@H](N[C@@H](C)c2ccccc2)C3)cnc1N.Cl [GW412617]	0	0	63	20	0	3	0	16	0	14										
Cc1ccc(-c2cc(-c3c[nH]nc3-c3ccccn3)ccn2)cc1 [GW684088]	20	47	0	30	0	0	8	0	11	0										
COc1cc2ncn(-c3cc(OCC4CCCO4)c(C(N)=O)s3)c2cc1OC (centres unmarked) [GSK204607]	12	10	0	0	11	28	5	0	10	0										
COC(=O)c1c(-c2ccccc2)c2cc(C(=O)O)ccc2c(=O)n1Cc1ccccc1	2	0	9	0	22	0	31	0	0	0										
CC(=O)Nc1nc2cnc(Nc3cc(NC(=O)c4cccc(CCC#N)c4)ccc3C)nc2s1	0	22	13	0	0	2	7	0	0	14										
Cc1nnc(-c2ccc3occ(-c4ccc(S(C)=O)cc4)c3c2)[nH]1 (centres unmarked)	1	0	0	0	0	11	11	0	1	8										
Clc1cc(Cl)cc(Nc2ccnc(Nc3cc(Cl)cc(Cl)c3)n2)c1 [GSK175726]	21	11	4	8	1	4	16	0	23	0										
Cc1cccc(-c2nc(-c3ccc(S(C)(=O)=O)cc3)sc2-c2ccnc(NCCc3ccccc3)c2)c1	1	0	14	0	0	0	30	0	2	0										
COc1ccc(Nc2nccc(-c3cccc(NC(=O)c4cc5cc(F)ccc5[nH]4)c3)n2)cc1 [GSK1229782]	0	34	40	16	12	3	12	9	29	1										
Cn1cncc1-c1ccc2ncnc(Nc3ccc(OCc4ccccc4)cc3)c2c1 [GW320571]	0	0	3	0	0	0	0	11	0	6										
Cc1cc(N2Cc3ccccc3C2)nc(Nc2ccc(S(=O)(=O)N3CCOCC3)cc2)n1.Cl [GSK1669917]	20	0	0	0	0	0	0	9	23	0										
Cl.c1ccc(-c2n[nH]cc2-c2ccnc(-c3ccc(CN4CCOCC4)cc3)c2)nc1 [GW776245]	14	31	0	0	0	21	14	0	6	22										

Reference: article PMC5540273 (PLoS ONE, 2017)
